This passage reports growth inhibition results from PubChem BioAssay (NCI).

Each structure is given as a SMILES string. Compounds without any hit were thinned out: in the full panel of roughly 79,000, 15% have a hit. Unmarked numbers belong to inactive results. Calls of active or inactive are those of the source. No stated cut-off is given here; in the data, active means growth inhibition above about 70%; inactive means the rest.

Assay [1] is described as follows: NCI Yeast Anticancer Drug Screen. Data for the rad50 strain (AID 155).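 Further: 0% = growth of vehicle-only cultures of the same strain.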 Particulars: S. cerevisiae rad50 strain growth inhibition, active compounds read high. An outline of the steps:
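DNA repair mutant yeast, compound exposure, growth read-out; inhibition is taken relative to vehicle.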

Assay [2] in a line: NCI Yeast Anticancer Drug Screen. Data for the mec2-1 strain (AID 157). Particulars: S. cerevisiae mec2-1 strain, active compounds read high. Put shortly: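 Mutant yeast (mec2-1) grown with compound; growth inhibition relative to vehicle control reported.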
Assay [3] can be described thus: NCI Yeast Anticancer Drug Screen. Data for the sgs1 mgt1 strain (AID 161).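 Further: 0% = growth of cultures given vehicle only.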 As to conditions: S. cerevisiae sgs1 mgt1 strain, active compounds read high. An outline of the steps:
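Growth of a repair-deficient yeast mutant was monitored after compound treatment and expressed as inhibition relative to vehicle-treated cultures.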

A short description of assay [4]: NCI Yeast Anticancer Drug Screen. Data for the cln2 rad14 strain (AID 165).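 Further: 0% = growth equal to vehicle treated cultures.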 As to conditions: S. cerevisiae cln2 rad14 strain, active compounds read high. An outline of the steps:
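Readout is yeast growth inhibition versus vehicle-treated controls, using a strain with cln2 and rad14 alterations exposed to compound.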

The nature of assay [5]: NCI Yeast Anticancer Drug Screen. Data for the bub3 strain (AID 167). Particulars: S. cerevisiae bub3 mutant strain, active compounds read high. An outline of the steps: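 In this screen, a yeast mutant lacking normal mitotic checkpoint function is challenged with compound. Relative growth versus vehicle gives the inhibition value.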
Assay [6] in a line: NCI Yeast Anticancer Drug Screen. Data for the mlh1 rad18 strain (AID 175). As to conditions: S. cerevisiae mlh1 rad18 strain growth inhibition, active compounds read high. Put shortly:
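Genetically defined yeast (DNA repair-deficient) exposed to compounds; growth inhibition determined relative to vehicle.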

The mark [7] stands for this setting: at 5.0 µM (retest, dose inferred, filed as 0.5).
Where [8] appears, read: at 50.0 µM (retest, dose inferred, filed as 5.0).

As to `Oc1ccc(/C=N/NC(=S)Nc2ccccc2)nc1`, the growth inhibition is 1% in assay [1] (setting [7]); 53% in assay [1] (setting [8]); 82.8% (active) in assay [1] (at 50.0 µM); 4% in assay [2] (setting [7]); 60% in assay [2] (setting [8]); 86.8% (active) in assay [2] (at 50.0 µM). Besides, the growth inhibition in assay [3] (setting [7]) was 6%; in assay [3] (setting [8]), 69%; in assay [3] (at 50.0 µM), 82.8% (active); in assay [4] (setting [7]), -9%; in assay [4] (setting [8]) it was 42%; in assay [4] (at 50.0 µM), 68.7%. Moreover, the growth inhibition is 11% in assay [5] (setting [7]); 72% (active) in assay [5] (setting [8]); 84.3% (active) in assay [5] (at 50.0 µM); 0% in assay [6] (setting [7]); 78% (active) in assay [6] (setting [8]); 84.2% (active) in assay [6] (at 50.0 µM).

On to `CC(C)(C)CC(C)(C)c1ccc(OCCSC(=N)N)cc1`, for which the growth inhibition is 95% (active) in assay [1] (setting [7]); 100% (active) in assay [1] (setting [8]); 99.3% (active) in assay [1] (at 50.0 µM); 99% (active) in assay [2] (setting [7]); 100% (active) in assay [2] (setting [8]); 99.6% (active) in assay [2] (at 50.0 µM). The growth inhibition was 75% (active) in assay [3] (setting [7]); 99% (active) in assay [3] (setting [8]); 99.2% (active) in assay [3] (at 50.0 µM); 99% (active) in assay [4] (setting [7]); 99% (active) in assay [4] (setting [8]); 98.6% (active) in assay [4] (at 50.0 µM). Moreover, the growth inhibition was 99% (active) in assay [5] (setting [7]); 100% (active) in assay [5] (setting [8]); 99.4% (active) in assay [5] (at 50.0 µM); 99% (active) in assay [6] (setting [7]); 99% (active) in assay [6] (setting [8]); 99.2% (active) in assay [6] (at 50.0 µM).

For the compound `CC1OC(OC2C(OC3CCC4(C)C(CCC5(C)C4CC=C4C6CC(C)(C)CCC6(CO)C(O)CC45C)C3(C)C)OC(C(=O)O)C(OC3OC(COC4OC(CO)C(O)C(O)C4O)C(O)C(O)C3O)C2O)C(O)C(O)C1O` (configuration not stated), the growth inhibition in assay [1] (setting [7]) is -21%; in assay [1] (setting [8]), 99% (active); in assay [1] (at 50.0 µM), 92.7% (active); in assay [2] (setting [7]), -22%; in assay [2] (setting [8]), 100% (active); in assay [2] (at 50.0 µM) it was 94.2% (active). Moreover, the growth inhibition is -14% in assay [3] (setting [7]); 98% (active) in assay [3] (setting [8]); 94.4% (active) in assay [3] (at 50.0 µM); 15% in assay [4] (setting [7]); 99% (active) in assay [4] (setting [8]); 92.5% (active) in assay [4] (at 50.0 µM). Moreover, the growth inhibition was -9% in assay [5] (setting [7]); 99% (active) in assay [5] (setting [8]); 93.4% (active) in assay [5] (at 50.0 µM); 9% in assay [6] (setting [7]); 99% (active) in assay [6] (setting [8]); 93.5% (active) in assay [6] (at 50.0 µM).

On to `CCCCCCn1c(SCC)c2ccccc2c1-c1nc(F)nc(F)n1`, for which the growth inhibition in assay [1] (setting [7]) is -14%; in assay [1] (setting [8]), 5%; in assay [1] (at 50.0 µM), 89.1% (active); in assay [2] (setting [7]) it was -40%; in assay [2] (setting [8]), -10%; in assay [2] (at 50.0 µM), 92.8% (active). The growth inhibition was -15% in assay [3] (setting [7]); 10% in assay [3] (setting [8]); 90.2% (active) in assay [3] (at 50.0 µM); 14% in assay [4] (setting [7]); 52% in assay [4] (setting [8]); 88.7% (active) in assay [4] (at 50.0 µM). Also, the growth inhibition is 24% in assay [5] (setting [7]); 36% in assay [5] (setting [8]); 88.5% (active) in assay [5] (at 50.0 µM); 10% in assay [6] (setting [7]); 34% in assay [6] (setting [8]); 87.9% (active) in assay [6] (at 50.0 µM).

Consider `CC1=C(/C=C/C(C)=N/NC(N)=S)C(C)(C)CCC1`, for which the growth inhibition in assay [1] (setting [7]) was 24%; in assay [1] (setting [8]), 87% (active); in assay [1] (at 50.0 µM), 84.5% (active); in assay [2] (setting [7]), 5%; in assay [2] (setting [8]) it was 88% (active); in assay [2] (at 50.0 µM) it was 80.5% (active). In addition, the growth inhibition in assay [3] (setting [7]) was 22%; in assay [3] (setting [8]), 88% (active); in assay [3] (at 50.0 µM), 65.8%; in assay [4] (setting [7]) it was 15%; in assay [4] (setting [8]) it was 85% (active); in assay [4] (at 50.0 µM), 76.9% (active). The growth inhibition was 16% in assay [5] (setting [7]); 86% (active) in assay [5] (setting [8]); 80.1% (active) in assay [5] (at 50.0 µM); 6% in assay [6] (setting [7]); 89% (active) in assay [6] (setting [8]); 85% (active) in assay [6] (at 50.0 µM).

Regarding `O=c1cc(CI)oc2ccccc12`, the growth inhibition in assay [1] (setting [7]) was 34%; in assay [1] (setting [8]), 99% (active); in assay [1] (at 50.0 µM), 99.4% (active); in assay [2] (setting [7]), 57%; in assay [2] (setting [8]), 99% (active); in assay [2] (at 50.0 µM), 99.5% (active). In addition, the growth inhibition is 46% in assay [3] (setting [7]); 99% (active) in assay [3] (setting [8]); 99.6% (active) in assay [3] (at 50.0 µM); 20% in assay [4] (setting [7]); 100% (active) in assay [4] (setting [8]); 85.7% (active) in assay [4] (at 50.0 µM). Moreover, the growth inhibition was 45% in assay [5] (setting [7]); 99% (active) in assay [5] (setting [8]); 94% (active) in assay [5] (at 50.0 µM); 36% in assay [6] (setting [7]); 99% (active) in assay [6] (setting [8]); 99.5% (active) in assay [6] (at 50.0 µM).

For the compound `Cc1ccc(/C=C2\CN(C)CC3=C2NC(=S)NC3c2ccc(C)cc2)cc1` (configuration not stated), the growth inhibition in assay [1] (setting [7]) was 31%; in assay [1] (setting [8]), 40%; in assay [1] (at 50.0 µM) it was 30.2%; in assay [2] (setting [7]), 18%; in assay [2] (setting [8]), 54%; in assay [2] (at 50.0 µM), 4.2%. In addition, the growth inhibition was -31% in assay [3] (setting [7]); 21% in assay [3] (setting [8]); 30.6% in assay [3] (at 50.0 µM); 18% in assay [4] (setting [7]); 33% in assay [4] (setting [8]); 16.7% in assay [4] (at 50.0 µM). The growth inhibition was -10% in assay [5] (setting [7]); 44% in assay [5] (setting [8]); 20.1% in assay [5] (at 50.0 µM); 26% in assay [6] (setting [7]); 48% in assay [6] (setting [8]); 58.3% in assay [6] (at 50.0 µM).

On to `O=C1C=CC(=O)c2c(O)c(N3CCN(CCO)CC3)c(Cl)c(O)c21`, for which the growth inhibition in assay [1] (setting [7]) is 37%; in assay [1] (setting [8]), 95% (active); in assay [1] (at 50.0 µM), 84.7% (active); in assay [2] (setting [7]), 33%; in assay [2] (setting [8]), 99% (active); in assay [2] (at 50.0 µM) it was 89.8% (active). Further, the growth inhibition in assay [3] (setting [7]) is 48%; in assay [3] (setting [8]), 99% (active); in assay [3] (at 50.0 µM), 90.7% (active); in assay [4] (setting [7]), 26%; in assay [4] (setting [8]), 82% (active); in assay [4] (at 50.0 µM), 86.8% (active). Also, the growth inhibition in assay [5] (setting [7]) is 47%; in assay [5] (setting [8]) it was 98% (active); in assay [5] (at 50.0 µM), 88.5% (active); in assay [6] (setting [7]), 41%; in assay [6] (setting [8]), 98% (active); in assay [6] (at 50.0 µM), 88.8% (active).

For the compound `Cc1ccc(NS(=O)(=O)c2ccc(C)cc2)cc1`, the growth inhibition in assay [1] (setting [7]) is -7%; in assay [1] (setting [8]), 92% (active); in assay [1] (at 50.0 µM), 37.6%; in assay [2] (setting [7]), -8%; in assay [2] (setting [8]), 92% (active); in assay [2] (at 50.0 µM), 14.1%. Further, the growth inhibition in assay [3] (setting [7]) is -11%; in assay [3] (setting [8]) it was 92% (active); in assay [3] (at 50.0 µM) it was 26.8%; in assay [4] (setting [7]) it was -6%; in assay [4] (setting [8]), 68%; in assay [4] (at 50.0 µM), 22.4%. In addition, the growth inhibition in assay [5] (setting [7]) was -6%; in assay [5] (setting [8]), 90% (active); in assay [5] (at 50.0 µM), 28.6%; in assay [6] (setting [7]), -4%; in assay [6] (setting [8]), 86% (active); in assay [6] (at 50.0 µM) it was 47.1%.
